Data taken from PubChem BioAssay (Tox21).
A number with no mark means an inactive call. Results filed as inconclusive are left out. Entries that show only a call come without a potency. Activity calls are given as the source filed them. Unless noted, the call rests on the fitted dose curve; in most records, active means well fitted curve in the direction sought with a large enough effect in the repeat runs; inconclusive means weak or mixed curves; inactive means no such curve, though single readings can be large; an effect the other way counts as inactive or inconclusive.

Experiments:
[1] = qHTS RealTime-Glo MT Cell Viability Assay in HEK293 cells - 0 hour (AID 1224880); further: top concentration of the series differs between compounds; nearly all actives have a fitted effect of over 45% in size
Summary of the method: (§1)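 Cells were seeded together with NanoLuc luciferase and a prosubstrate that viable cells reduce to a luciferase substrate. After a 5 h incubation at 37 C/5% CO2, compounds were added and luminescence was measured repeatedly during 40 h of treatment.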

[2] = A CellTox Green Cytotoxicity Assay to monitor cytotoxicity in HEK293 cells - 32 hour (AID 1224881); further: nearly all actives have a fitted effect of over 40% in size; further: potency means the concentration at half of the fitted maximal effect
Summary of the method: (§2)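 Nonlytic real-time cytotoxicity: HEK293 + CellTox Green reagent plated, 5 h preincubation, pintool compound addition (23 nL in DMSO), 37 C for 40 h, fluorescence measured at successive time points.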

[3] = A CellTox Green Cytotoxicity Assay to monitor cytotoxicity in HepG2 cells - 0 hour (AID 1224882); further: nearly all actives have a fitted effect of over 35% in size; further: potency means the concentration at half of the fitted maximal effect
Summary of the method: (§3)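 Read-out is fluorescence of a cyanine dye excluded from live cells that stains DNA of dead HepG2 cells, with signal proportional to cytotoxicity. Plates were read at 0, 8, 16, 24, 32 and 40 h after compound addition.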

[4] = A CellTox Green Cytotoxicity Assay to monitor cytotoxicity in HepG2 cells - 32 hour (AID 1224883); further: nearly all actives have a fitted effect of over 50% in size; further: potency means the concentration at half of the fitted maximal effect
Summary of the method: as §3

[5] = A CellTox Green Cytotoxicity Assay to monitor cytotoxicity in HEK293 cells - 8 hour (AID 1224884); further: nearly all actives have a fitted effect of over 35% in size; further: potency means the concentration at half of the fitted maximal effect
Summary of the method: as §2

[6] = qHTS RealTime-Glo MT Cell Viability Assay in HepG2 cells - 16 hour (AID 1224885); further: nearly all actives have a fitted effect of over 50% in size
Summary of the method: (§4)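 Tox21 10K library screened in qHTS format on HepG2 cells carrying RealTime-Glo reagents. Compounds were added after a 5 h preincubation, and the luminescent signal from continuous culture was measured repeatedly during 40 h treatment.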

[7] = A CellTox Green Cytotoxicity Assay to monitor cytotoxicity in HEK293 cells - 16 hour (AID 1224888); further: nearly all actives have a fitted effect of over 35% in size; further: potency means the concentration at half of the fitted maximal effect
Summary of the method: as §2

[8] = qHTS RealTime-Glo MT Cell Viability Assay in HepG2 cells - 0 hour (AID 1224889); further: nearly all actives have a fitted effect of over 50% in size
Summary of the method: as §4

[9] = A CellTox Green Cytotoxicity Assay to monitor cytotoxicity in HepG2 cells - 8 hour (AID 1224890); further: nearly all actives have a fitted effect of over 45% in size; further: potency means the concentration at half of the fitted maximal effect
Summary of the method: as §3

[10] = qHTS assay to identify small molecule antagonists of the estrogen receptor alpha (ER-alpha) signaling pathway using the BG1 cell line in the presence of 0.1 nM 17-beta-estradiol - cell viability counter screen (AID 1259241); further: nearly all actives have a fitted effect of over 40% in size
Summary of the method: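 VM7Luc4E2, 4,000 cells/well, phenol red-free medium + 10% charcoal-stripped FBS; 24 hr plating; cpd + 0.1 nM E2 final, 22 hr 37C/5% CO2; CellTiter-Fluor 30 min, fluorescence.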

[11] = qHTS assay to identify small molecule antagonists of the androgen receptor (AR) signaling pathway using the MDA cell line in the presence of 0.5 nM R1881 - cell viability counter screen (AID 1259242); further: nearly all actives have a fitted effect of over 45% in size
Summary of the method: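 Counter screen for cytotoxicity run in the same wells as the AR antagonist reporter screen: MDA-kb2 cells were treated 16 hr with test compounds and 0.5 nM R1881, then live-cell protease activity was measured by fluorescence.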

[12] = qHTS assay to identify small molecule HDAC inhibitors - cell viability counter screen (AID 1259365); further: series mostly up to about 92 µM; nearly all actives have a fitted effect of over 50% in size
Summary of the method: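 Luminescence from CellTiter-Glo, developed 30min at room temperature, reports viability of wild-type HCT-116 cells treated 2hr with compounds at 37 C and 5% CO2 after overnight plating.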

[13] = qHTS assay to identify small molecule agonists of the sonic hedgehog signaling (Shh) pathway - cell viability counter screen (AID 1259366); further: nearly all actives have a fitted effect of over 50% in size
Summary of the method: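 Cytotoxicity counter screen run in the same wells as the Shh reporter assay. NIH/3T3 cells carrying a Gli1 response element–driven luciferase were treated with DMSO-dissolved compounds for 24hr, and live-cell protease activity was measured with CellTiter-Fluor.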

[14] = qHTS assay to identify small molecule antagonists of the sonic hedgehog signaling (Shh) pathway - cell viability counter screen (AID 1259367); further: nearly all actives have a fitted effect of over 55% in size
Summary of the method: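 Seed 3T3 Gli1-Luc cells at 2,000 per well; incubate 4 hr; add compound in DMSO, then conditioned medium; incubate at 37C with 5% CO2; add CellTiter-Fluor after 23 hr; read fluorescence 1 hr later.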

[15] = qHTS RealTime-Glo MT Cell Viability Assay in HEK293 cells - 24 hour (AID 1224886)
Summary of the method: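 Luminescence generated by NanoLuc from substrate produced by living HEK293 cells served as the viability signal. Each value reflects the reading at its stated time point during continuous 40 h compound exposure at 37 C.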

[16] = qHTS RealTime-Glo MT Cell Viability Assay in HEK293 cells - 8 hour (AID 1224887)
Summary of the method: as §1

[17] = biological target: Androgen receptor (Homo sapiens) (UniProt P10275); assay: qHTS assay to identify small molecule antagonists of the androgen receptor (AR) signaling pathway using the MDA cell line in the presence of 0.5 nM R1881 (AID 1259243); further: nearly all actives have a fitted effect of over 50% in size
Chain of Androgen receptor (Homo sapiens) (P10275 whole entry, looked up): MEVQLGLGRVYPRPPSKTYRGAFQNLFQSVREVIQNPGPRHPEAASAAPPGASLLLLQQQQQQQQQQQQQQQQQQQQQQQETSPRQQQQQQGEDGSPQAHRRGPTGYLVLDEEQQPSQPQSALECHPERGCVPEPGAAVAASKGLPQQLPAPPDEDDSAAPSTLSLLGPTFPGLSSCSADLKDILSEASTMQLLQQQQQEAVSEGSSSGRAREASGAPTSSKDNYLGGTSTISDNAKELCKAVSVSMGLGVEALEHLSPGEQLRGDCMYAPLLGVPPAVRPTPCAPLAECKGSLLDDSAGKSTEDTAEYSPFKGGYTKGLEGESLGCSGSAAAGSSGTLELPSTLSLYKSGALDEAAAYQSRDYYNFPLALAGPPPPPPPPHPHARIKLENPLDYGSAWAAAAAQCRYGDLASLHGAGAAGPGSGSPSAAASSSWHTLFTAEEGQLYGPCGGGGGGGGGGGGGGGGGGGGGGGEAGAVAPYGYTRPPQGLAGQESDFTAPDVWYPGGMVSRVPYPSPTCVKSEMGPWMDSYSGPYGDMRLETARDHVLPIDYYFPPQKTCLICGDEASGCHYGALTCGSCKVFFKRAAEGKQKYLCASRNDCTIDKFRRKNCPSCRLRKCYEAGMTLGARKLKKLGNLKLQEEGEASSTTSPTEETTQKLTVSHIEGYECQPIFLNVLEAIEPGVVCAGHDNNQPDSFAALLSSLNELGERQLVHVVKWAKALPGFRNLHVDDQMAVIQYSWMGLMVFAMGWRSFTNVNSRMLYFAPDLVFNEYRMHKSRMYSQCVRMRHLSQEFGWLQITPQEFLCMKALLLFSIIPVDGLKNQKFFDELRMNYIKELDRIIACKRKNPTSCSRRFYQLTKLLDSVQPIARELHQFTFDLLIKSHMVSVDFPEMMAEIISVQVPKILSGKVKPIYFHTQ
Summary of the method: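 Luciferase luminescence is the read-out: compounds are tested for suppressing 0.5 nM R1881-driven MMTV reporter activity in MDA-kb2 cells after 16 hr at 37C.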

[18] = biological target: Estrogen receptor (Homo sapiens) (UniProt P03372); assay: qHTS assay to identify small molecule antagonists of the estrogen receptor alpha (ER-alpha) signaling pathway using the BG1 cell line in the presence of 0.1 nM 17-beta-estradiol (AID 1259244); further: nearly all actives have a fitted effect of over 50% in size
Chain of Estrogen receptor (Homo sapiens) (P03372 whole entry, looked up): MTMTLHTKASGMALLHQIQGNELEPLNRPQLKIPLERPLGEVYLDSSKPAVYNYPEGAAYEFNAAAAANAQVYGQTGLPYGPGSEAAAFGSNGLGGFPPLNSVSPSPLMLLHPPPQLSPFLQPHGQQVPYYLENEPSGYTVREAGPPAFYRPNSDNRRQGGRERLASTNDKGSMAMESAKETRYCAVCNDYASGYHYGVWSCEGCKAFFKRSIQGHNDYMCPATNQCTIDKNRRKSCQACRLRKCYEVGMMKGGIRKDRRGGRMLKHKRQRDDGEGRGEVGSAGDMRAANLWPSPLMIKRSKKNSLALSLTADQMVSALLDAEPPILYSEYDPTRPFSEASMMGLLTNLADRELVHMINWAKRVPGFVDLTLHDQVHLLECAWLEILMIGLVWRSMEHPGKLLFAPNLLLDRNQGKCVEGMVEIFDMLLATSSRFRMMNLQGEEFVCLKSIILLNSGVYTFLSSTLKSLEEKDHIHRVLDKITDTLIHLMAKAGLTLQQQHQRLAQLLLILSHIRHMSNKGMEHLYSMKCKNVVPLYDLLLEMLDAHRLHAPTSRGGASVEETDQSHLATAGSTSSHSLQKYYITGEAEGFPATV
Summary of the method: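 Cells: VM7Luc4E2, endogenous ER-alpha, 4x ERE-luc stable. Pre-culture 5 d, phenol red-free, charcoal-stripped FBS. Plated 24 h, compound + E2 0.1 nM final, 22 h 37C/5% CO2. Readout ONE-Glo luminescence.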

[19] = qHTS assay to identify small molecule HDAC inhibitors (AID 1259364); further: nearly all actives have a fitted effect of over 45% in size; further: potency means the concentration at half of the fitted maximal effect
Summary of the method: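 Luminescence from a cell-permeant luminogenic class I/II HDAC substrate reports endogenous deacetylase activity in intact HCT-116 cells treated with compounds for 2 h.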

[20] = qHTS assay to identify small molecule phospholipidosis (PLD) inducers (AID 1259344; active means well fitted curve in the direction sought with a large enough effect; an effect the other way counts as inactive or inconclusive)
Summary of the method: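 Quantitative HTS in HepG2: compound plus LipidTOX Red dye for 24 h, paraformaldehyde fixation with Hoechst 33342, widefield high-content imaging; amiodarone as positive and DMSO as negative control.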

| SMILES | outcome [1] | Potency [2] | Potency [3] | Potency [4] | Potency [5] | outcome [6] | Potency [7] | Potency [8] | Potency [9] | Potency [10] | outcome [11] | outcome [12] | Potency [13] | Potency [14] | Potency [15] | Potency [16] | Potency [17] | Potency [18] | Potency [19] | outcome [20] |
| --- | --- | --- | --- | --- | --- | --- | --- | --- | --- | --- | --- | --- | --- | --- | --- | --- | --- | --- | --- | --- |
| O=C1CCC(C2CCCCC2)CC1 | inactive | 43.6 µM (active) | 38.9 µM (active) | 38.9 µM (active) | 43.6 µM (active) | inactive | 43.6 µM (active) | inactive | 27.5 µM (active) | inactive | inactive | inactive | inactive | inactive |  |  |  |  |  |  |
| Nc1cccc(S(=O)(=O)O)c1 | inactive | inactive | inactive | inactive | inactive |  | inactive | inactive | inactive | inactive | inactive | inactive | inactive | inactive | inactive | inactive | inactive | inactive |  |  |
| CN1CCN(N)CC1 | inactive | inactive | inactive | inactive | inactive |  | inactive | inactive | inactive | inactive | inactive | inactive | inactive | inactive | inactive | inactive | inactive | inactive | inactive |  |
| OCc1ccccc1O | inactive | inactive | inactive | inactive | inactive | inactive | inactive |  | inactive | inactive | inactive | inactive | inactive | inactive | inactive | inactive |  |  | inactive | inactive |
| COC(=O)/C=C(/C)N | inactive | inactive | inactive | inactive | inactive | inactive |  | inactive | inactive | inactive | inactive | inactive | inactive | inactive | inactive | inactive | inactive | inactive | inactive |  |
| Cc1ccccc1C(=O)Nc1ccc(C(=O)N2CCCC(O)c3cc(Cl)ccc32)c(C)c1 (configuration not stated) | inactive | inactive | inactive | inactive | inactive | inactive | inactive | inactive | inactive | inactive | inactive | inactive | inactive | inactive |  |  |  |  | inactive |  |
| CCOc1ccc(NS(=O)(=O)c2ccc(N)cc2)nn1 | inactive | inactive | inactive | inactive | inactive | inactive | inactive |  | inactive | inactive | inactive | inactive | inactive | inactive |  |  |  |  | inactive | inactive |
| Cc1cc2nc(N)sc2cc1C | inactive | inactive | inactive | inactive | inactive |  | inactive | inactive | inactive | inactive | inactive | inactive | inactive | inactive | inactive | inactive | inactive |  | 0.276 µM (active) |  |
| C=CCc1cc(OC)c(O)c(C(=O)NCCO)c1 | inactive | inactive | inactive | inactive | inactive |  | inactive | inactive | inactive | inactive | inactive | inactive | inactive | inactive | inactive | inactive |  | inactive | inactive | inactive |
| Cc1ccc([N+](=O)[O-])c(N)c1 | inactive | inactive | inactive | inactive | inactive |  | inactive | inactive | inactive |  | inactive | inactive |  |  | inactive | inactive |  |  | inactive |  |
| CC(C)OC(C)C | inactive | inactive | inactive | inactive | inactive |  | inactive | inactive | inactive | inactive | inactive | inactive | inactive | inactive | inactive | inactive |  | inactive | inactive |  |
| C=CC(C)(O)CC/C=C(\C)CCC=C(C)C (configuration not stated) | inactive | 49 µM (active) | inactive | 21.9 µM (active) |  | inactive |  | inactive |  | inactive | inactive | inactive | inactive | inactive | inactive | inactive |  |  | inactive | inactive |
| CCC1(C)NC(=O)NC1=O (configuration not stated) | inactive | inactive | inactive |  | inactive | inactive | inactive | inactive | inactive | inactive | inactive | inactive | inactive | inactive | inactive | inactive |  |  |  |  |
| COC(=O)c1ccc(OC)cc1 | inactive | inactive | inactive | inactive | inactive |  | inactive |  |  | inactive | inactive | inactive | inactive | inactive | inactive | inactive |  |  | inactive |  |
| CC(=O)Oc1cc(C(C)C)c(OCCN(C)C)cc1C | inactive | inactive | inactive | inactive | inactive |  | inactive | inactive | inactive | inactive | inactive | inactive | inactive | inactive |  |  |  |  | inactive | inactive |
| Cc1ccsc1C(=CCCN1CCC[C@@H](C(=O)O)C1)c1sccc1C | inactive | inactive | inactive |  | inactive | inactive | inactive | inactive | inactive | inactive | inactive | inactive | inactive | inactive | inactive | inactive | inactive | inactive | inactive | inactive |
